Records with an inconclusive call do not appear. Active and inactive are the calls of the source. Unless noted, calls come from the whole dose curve; as a rule, active = well fitted curve in the direction sought with a large enough effect; inconclusive = small, poorly fitted or top-dose-only effect, or another doubt; inactive = no such curve, though single readings can be large; an effect the other way counts as inactive or inconclusive.
Key:
[1] = MultiTox-Fluor Cytotoxicity Assay - LYMP1-001 - Live Cells (AID 947); settings: LYMP1-001 lymphoblastoid cells, live-cell protease fluorescence viability; series mostly up to 92.2 µM; note: potency is the fitted concentration of half-maximal effect
[2] = Cell Viability - LYMP1-002 - Assay at 16 hr (AID 948); settings: LYMP1-002 lymphoblastoid cell viability; series mostly up to 92.2 µM; note: potency is the fitted concentration of half-maximal effect
Method in brief: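 ATP luminescence (CellTiter-Glo) was measured after 16 hr compound exposure at 37 C of 2500 lymphoblastoid LYMP1-002 cells per well. Concentration-response curves were fitted with the Hill equation to give AC50.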

[3] = MultiTox-Fluor Cytotoxicity Assay - LYMP1-002 - Live Cells (AID 955); settings: LYMP1-002 lymphoblastoid live-cell protease fluorescence viability; series mostly up to 46.1 µM;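 note: potency is the fitted concentration of half-maximal effect; cells exposed to compound for 16 hours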
Method in brief: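 In this qHTS viability format, lymphoblastoid cells (LYMP1-002, human) received compound for 16 hr at 37 C. Fluorogenic GF-AFC cleavage by viable cells was detected at 405/510 nm after 1 h at room temperature.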

[4] = MultiTox-Fluor Cytotoxicity Assay - LYMP1-003 - Dead Cells (AID 961); settings: LYMP1-003 lymphoblastoid cells, dead-cell protease fluorescence; series mostly up to 92.2 µM; note: potency is the fitted concentration of half-maximal effect; nearly all actives have a fitted effect of over 70% in size
Method in brief: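 Acute toxicity is scored as increased dead-cell protease activity in human lymphoblastoid LYMP1-003 cells after 16 h compound exposure in complete culture medium. Activity is normalized to DMSO basal and 15 uM tetraoctylammonium bromide as full response.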

[5] = MultiTox-Fluor Cytotoxicity Assay - LYMP1-003 - Live Cells (AID 962); settings: LYMP1-003 lymphoblastoid cells, MultiTox-Fluor live-cell protease fluorescence; series mostly up to 92.2 µM;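 note: potency is the fitted concentration of half-maximal effect; cells exposed to compound for 16 hours at 37 °C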
Method in brief: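 Human lymphoblastoid line LYMP1-003 in complete culture medium, treated 16 hr with titrated compounds. Viable cells quantified via cell-permeant GF-AFC substrate fluorescence; AC50 derived by Hill fitting.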

[6] = Cell Viability - LYMP1-003 - Assay at 24 hr (AID 963); settings: LYMP1-003 lymphoblastoid cell viability; series mostly up to 92.2 µM; note: potency is the fitted concentration of half-maximal effect
Method in brief: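 The lymphoblastoid line was treated with titrated compounds for 24 hours, and viable cell number estimated from luciferase-based ATP luminescence.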

[7] = Cell Viability - LYMP1-003 - Assay at 40 hr (AID 964); settings: LYMP1-003 lymphoblastoid viability; series mostly up to 92.2 µM; note: potency is the fitted concentration of half-maximal effect; nearly all actives have a fitted effect of over 60% in size
Method in brief: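 Acute toxicity is scored as a concentration-dependent loss of intracellular ATP in LYMP1-003 cells (2500/well, complete medium) after 40 hr at 37 C, measured by CellTiter-Glo luminescence; AC50 values derive from standard Hill modelling.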

[8] = Cell Viability - LYMP2-003 (AID 965); settings: LYMP2-003 lymphoblastoid cell viability; series mostly up to 92.2 µM;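 note: potency is the fitted concentration of half-maximal effect; cells exposed to compounds for 24 h before reading; nearly all actives have a fitted effect of over 50% in size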
Method in brief: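 CellTiter-Glo luminescence quantified ATP loss after 24 h compound treatment of LYMP2-003 lymphoblastoid cells at 37 C. Titration series were fitted with the standard Hill equation to give AC50.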

[9] = Cell Viability - LYMP2-009 (AID 968); settings: LYMP2-009 lymphoblastoid cell viability; series mostly up to 92.2 µM; note: potency is the fitted concentration of half-maximal effect; nearly all actives have a fitted effect of over 55% in size
[10] = Cell Viability - LYMP2-011 (AID 969); settings: LYMP2-011 lymphoblastoid cells viability; series mostly up to 92.2 µM; note: potency is the fitted concentration of half-maximal effect; nearly all actives have a fitted effect of over 60% in size
Method in brief: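 Cells seeded at 2500 per well rest 5 hr before compound addition, then incubate 24 hr at 37 C. CellTiter-Glo reagent is added for 30 min at room temperature before luminescence detection.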

[11] = Cell Viability - LYMP2-013 (AID 970); settings: LYMP2-013 lymphoblastoid cells viability; series mostly up to 92.2 µM; note: potency is the fitted concentration of half-maximal effect; nearly all actives have a fitted effect of over 55% in size
Method in brief: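 In complete culture medium, human lymphoblastoid cells were dosed for 24 hr at 37 C, with tetraoctylammonium bromide (6.4pM to 92 uM) as positive control. Viability reflects luciferase-based ATP signal; AC50 derived from concentration-response curves.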

[12] = Cell Viability - LYMP2-015 (AID 971); settings: LYMP2-015 lymphoblastoid cell viability; series mostly up to 92.2 µM; note: potency is the fitted concentration of half-maximal effect; nearly all actives have a fitted effect of over 55% in size
Method in brief: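 AC50 values reflect Hill-model fits of ATP-based luminescence (CellTiter-Glo) from a human lymphoblastoid line, 2500 cells/well, treated 24 hr at 37 C.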

[13] = Cell Viability - LYMP2-017 (AID 972); settings: LYMP2-017 lymphoblastoid cell viability; series mostly up to 92.2 µM;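 note: potency is the fitted concentration of half-maximal effect; cells exposed to compound for 24 hours at 37 °C; nearly all actives have a fitted effect of over 55% in size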
Method in brief: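 In this qHTS format, lymphoblastoid cells in complete medium receive test compound for a day at 37 C before ATP content is quantified by luciferase luminescence. Reported AC50 figures come from standard Hill-equation curve fitting.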

[14] = Cell Viability - LYMP2-019 (AID 973); settings: LYMP2-019 lymphoblastoid cell line viability; series mostly up to 92.2 µM
Method in brief: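 AC50 values come from Hill-equation modelling of qHTS concentration-response curves, where viability is measured as luciferase-based ATP luminescence in the lymphoblastoid line after 24 hr compound exposure in complete culture medium.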

[15] = Cell Viability - LYMP2-021 (AID 974); settings: LYMP2-021 lymphoblastoid cells viability; series mostly up to 92.2 µM
Method in brief: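 In qHTS format, compounds are tested against 2500 lymphoblastoid cells per well for 24 h; viable cell number is inferred from ATP-driven luciferase light, and Hill-equation fitting yields AC50 values.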

[16] = target: Alpha-galactosidase (Coffea arabica) (UniProt Q42656); test: Counterscreen for Glucocerebrosidase Inhibitors: qHTS Assay for Coffee Bean alpha-Galactosidase at pH 4.5 (AID 957); settings: purified coffee bean alpha-galactosidase, fluorogenic substrate; series mostly up to 76.9 µM
Chain of Alpha-galactosidase (Coffea arabica) (Q42656 whole entry, looked up): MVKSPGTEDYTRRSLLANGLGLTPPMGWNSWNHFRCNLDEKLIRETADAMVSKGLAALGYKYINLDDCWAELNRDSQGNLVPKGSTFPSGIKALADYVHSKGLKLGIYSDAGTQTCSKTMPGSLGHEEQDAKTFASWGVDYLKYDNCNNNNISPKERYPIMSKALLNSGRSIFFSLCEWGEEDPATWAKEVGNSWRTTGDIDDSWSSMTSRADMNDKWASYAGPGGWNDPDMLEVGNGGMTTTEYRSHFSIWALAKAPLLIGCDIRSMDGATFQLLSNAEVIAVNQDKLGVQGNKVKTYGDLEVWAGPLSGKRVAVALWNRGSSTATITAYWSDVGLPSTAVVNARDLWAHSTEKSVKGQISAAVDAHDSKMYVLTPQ
Method in brief: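 Quantitative HTS of compounds (0.7 nM to 77 uM) against coffee bean alpha-galactosidase at pH 4.5, measuring 4-methylumbelliferone fluorescence released from 80 uM substrate.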

[17] = Cell Viability - LYMP2-004 (AID 966); settings: LYMP2-004 lymphoblastoid cell viability, qHTS; series mostly up to 92.2 µM; note: potency is the fitted concentration of half-maximal effect; nearly all actives have a fitted effect of over 65% in size
Method in brief: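 Viable-cell number estimated from ATP luminescence (CellTiter-Glo) in 2500 human lymphoblastoid cells/well after 24 hr at 37 C with compound. AC50 fitted to the standard Hill equation.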

[18] = target: Pyruvate kinase PKM (Homo sapiens) (UniProt P14618); test: qHTS Assay for Activators of Human Muscle Pyruvate Kinase (AID 954; active = well fitted curve in the direction sought with a large enough effect, not every such curve was filed as active); settings: purified human muscle pyruvate kinase, luciferase-coupled luminescence, 1 h; series mostly up to 57.5 µM
Chain of Pyruvate kinase PKM (Homo sapiens) (P14618 whole entry, looked up): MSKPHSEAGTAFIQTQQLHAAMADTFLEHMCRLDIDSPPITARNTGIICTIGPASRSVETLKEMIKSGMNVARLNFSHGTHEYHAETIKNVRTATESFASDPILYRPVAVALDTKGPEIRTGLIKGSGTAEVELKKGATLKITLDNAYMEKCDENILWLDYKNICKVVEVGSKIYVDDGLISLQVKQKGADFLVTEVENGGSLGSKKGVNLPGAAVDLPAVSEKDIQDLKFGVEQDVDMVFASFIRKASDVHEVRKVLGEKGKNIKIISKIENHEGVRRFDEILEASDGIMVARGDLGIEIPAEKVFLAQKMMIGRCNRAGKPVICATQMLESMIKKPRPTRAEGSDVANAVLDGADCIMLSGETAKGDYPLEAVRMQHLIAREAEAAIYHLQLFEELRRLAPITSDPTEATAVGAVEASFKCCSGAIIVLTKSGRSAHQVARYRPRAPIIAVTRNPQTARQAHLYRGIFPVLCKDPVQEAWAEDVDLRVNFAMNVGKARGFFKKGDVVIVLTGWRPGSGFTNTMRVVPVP
Method in brief: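 Screening used highly purified human pyruvate kinase M2 under submaximal activity, with PEP at its Km and ADP below Km. After an hour at room temperature, ATP was read by luciferase luminescence.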

[19] = Cell Viability - LYMP2-005 (AID 967); settings: LYMP2-005 lymphoblastoid cell viability; series mostly up to 92.2 µM; note: potency is the fitted concentration of half-maximal effect
Method in brief: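 LYMP2-005 human lymphoblastoid cells (2500/well) were treated with compounds for 24 h at 37 C. Intracellular ATP was then measured by CellTiter-Glo luminescence after 30 min at room temperature. AC50 values came from Hill-equation fits of qHTS concentration-response data.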

Measured: Potency

CCCCCCCCCCCC[N+](C)(C)CCOc1ccccc1
active: [1] 25.1 µM | [2] 15.8 µM | [3] 10 µM | [4] 12.6 µM | [5] 31.6 µM | [6] 12.6 µM | [7] 31.6 µM | [8] 50.1 µM | [9] 31.6 µM | [10] 39.8 µM | [11] 31.6 µM | [12] 31.6 µM | [13] 39.8 µM | [14] 39.8 µM | [15] 39.8 µM

Nc1ccn([C@H]2CC[C@@H](CO)O2)c(=O)n1
inactive: [16]

COC(=O)C1=C(C)NC(C)=C(C(=O)OC)C1c1ccccc1[N+](=O)[O-]
inactive: [16]
active: [3] 31.6 µM | [4] 50.1 µM | [6] 50.1 µM | [7] 39.8 µM | [8] 50.1 µM | [17] 31.6 µM | [13] 50.1 µM | [14] 79.4 µM

CNC[C@H](O)c1ccc(O)c(O)c1
inactive: [16]

C=Cc1c(C)c2cc3[nH]c(cc4nc(cc5nc(cc1[nH]2)C(C)=C5CCC(=O)O)C(CCC(=O)O)=C4C)c(C)c3C=C
inactive: [16]

CN1[C@@H]2CC[C@H]1CC(OC(=O)c1cc(Cl)cc(Cl)c1)C2 (stereo partly drawn)
inactive: [18] | [16]

CC[n+]1c(-c2ccccc2)c2cc(N)ccc2c2ccc(N)cc21
active: [1] 25.1 µM | [4] 39.8 µM | [5] 12.6 µM | [6] 15.8 µM | [7] 6.31 µM | [8] 31.6 µM | [19] 6.31 µM | [9] 15.8 µM | [10] 12.6 µM | [11] 15.8 µM | [12] 15.8 µM | [13] 15.8 µM | [14] 12.6 µM | [15] 20 µM

Reference: PubChem BioAssay (NCATS)
